From ChEMBL document CHEMBL4513216, “Probing the Open Global Health Chemical Diversity Library for Multistage-Active Starting Points for Next-Generation Antimalarials” (ACS Infect Dis, 2020)
Out of some 68,000 compounds screened, about 2,700 (4%) showed an effect of 50% or more. This excerpt belongs to a sample that is enriched for strong results.

These compounds were tested on Plasmodium berghei (assay: Screen against P. berghei liver stage (PbLuc), transformed with Luciferase, at 2uM). Conditions: tested at 2 uM.
Assay type: functional, HepG2

In order of falling INHIBITION:
1. Cc1cccc(CN2CCCC23CCNC3)n1 (centres undefined)  63.89%
2. CCOc1ccc(S(=O)(=O)N(CCOC)Cc2ccncc2)cc1F  60.35%
3. CCCN1CCCC2(CCN(S(=O)(=O)c3cc(C)nn3CC)C2)C1=O (centres undefined)  57.75%
4. CCn1nc(C)cc1S(=O)(=O)N1CCC2(CCCN(C(C)C)C2=O)C1 (centres undefined)  55.36%
5. N#Cc1ccc(N2CCC3(CCC(=O)N3CCN3CCCC3)CC2)nc1  52.96%
6. Cc1nc(N2CCN(C(=O)c3ccsc3)CC2)c2cnn(C)c2n1  42.11%
7. COCCN1C(=O)[C@@H]2CC[C@H]1CN(C(=O)COc1ccc(F)c(Cl)c1)C2  38.83%
8. CCCn1nccc1S(=O)(=O)N1CCC2(CCCN(C(C)C)C2=O)C1 (centres undefined)  38.67%
9. CN(C)Cc1nn(C)c2c1CN(S(=O)(=O)c1ccccc1F)C2  32.05%
10. Cc1cccc(CN2CCCCC23CCNC3)n1 (centres undefined)  22.16%
11. Cc1ccc2c(c1)SCC(=O)N2CC(=O)N1CCC[C@H]1c1nc(C)no1  22%
12. CCOc1ccc(S(=O)(=O)N(CCOC)Cc2ccoc2)cc1F  21.37%
13. Cc1cccc(CN2CCC23CCCNC3)n1 (centres undefined)  20.51%
14. Cc1nc(C)n(CC2CCCCN2CC(=O)Nc2nnc(C)s2)n1 (centres undefined)  19.97%
15. COc1ccc(C2=CCN(C(=O)C3CCN(C)C(=O)C3)CC2)cc1 (centres undefined)  17.39%
16. CSCC[C@@H](CO)n1ccnc1-c1nccn1C  17.37%
17. CCn1nccc1S(=O)(=O)N1CCC2(CCCN(C(C)C)C2=O)C1 (centres undefined)  17.2%
18. CCCN1CCCC2(CCN(S(=O)(=O)c3cccnc3)C2)C1=O (centres undefined)  11.9%
19. CCn1nc(C)cc1S(=O)(=O)N1CCC2(CC(=O)NC2=O)C1 (centres undefined)  5.28%
20. CN1C(=O)CCC12CCN(c1ccc(C#N)cn1)CC2  5.22%
21. CCc1noc(C(C)N2CCN(Cc3cnc(C)cn3)CC2)n1 (centres undefined)  -1.29%
22. CCc1nnc2n1CCN(Cc1csc(NC(C)=O)n1)C2  -5.09%
23. CN1CC(=O)N(c2cnn(C)c2)CC12CCN(C(=O)c1ccsc1)C2 (centres undefined)  -6.94%
24. COCCN(Cc1ccoc1)S(=O)(=O)c1ccc(F)c(C)c1  -10.1%
25. N#Cc1ccc(N2CCCC3(CCC(=O)N3CC3CC3)CC2)nc1 (centres undefined)  -16.78%
26. Cc1nc(C)n(CC2CCCN(CCOc3ccc(F)cc3)C2)n1 (centres undefined)  -23.18%
27. COc1ccccc1N1CCN(C(=O)COc2c(C)occc2=O)CC1  -24.81%
28. COCC(=O)NCC1(COc2cccnc2)C[C@@H](O)[C@@H](O)C1 (some centres undefined)  -40.44%
29. COc1c(CNC2CCc3cc(F)ccc32)c(C(C)C)nn1C (centres undefined)  -52.77%
